# Test results from PubChem BioAssay (Tox21).
# Unmarked numbers belong to inactive results. Results filed as inconclusive are left out. A call without a number means that no potency is given here. Active and inactive are the calls of the source. Unless noted, the call rests on the fitted dose curve; in most records, active means well fitted curve in the direction sought with a large enough effect in the repeat runs; inconclusive means weak or mixed curves; inactive means no such curve, though single readings can be large; an effect the other way counts as inactive or inconclusive.
# Assays:
# [1] = qHTS assay to identify small molecule agonists of the progesterone receptor (PR) signaling pathway - cell viability counter screen (AID 1346799; calls by dose curve; further: nearly all actives have a fitted effect of over 45% in size)
# How it was run: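 Cytotoxicity in PR-bla HEK293T cells: 16 h compound, 37C; CellTiter-Glo added post-FRET read; luminescence after 30 min RT.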
# [2] = qHTS assay to identify small molecule antagonists of the TGF-beta/Smad signaling pathway - cell viability counter screen (AID 1346824); further: nearly all actives have a fitted effect of over 50% in size
# How it was run: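 Cytotoxicity counter-screen run in the same wells as the beta-lactamase Smad reporter read: CellTiter-Glo luminescence after 30 min at room temperature. HEK 293T SBE-bla cells had 5 hr compound exposure at 37 C with TGF-beta1 (0.25 ng/mL stock).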
# [3] = qHTS assay to identify small molecule agonists of the TGF-beta/Smad signaling pathway - cell viability counter screen (AID 1346829); further: top concentration of the series differs between compounds; nearly all actives have a fitted effect of over 45% in size
# How it was run: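 Compound-treated SBE-bla HEK 293T cells (5 hr, 37 C) were assessed for viability with CellTiter-Glo in parallel with the reporter read.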
# [4] = qHTS assay to identify small molecule agonists of the TGF-beta/Smad signaling pathway (AID 1346859; active means well fitted activation curve with a large enough effect in the signal ratio in the repeat runs, not every such curve was filed as active; the % refers to the signal ratio; further: series mostly up to about 77 µM)
# How it was run: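 Stable Smad binding element-beta-lactamase HEK 293T cells; 5 hr compound exposure at 37 C under 5% CO2; 2 hr room-temperature substrate step; fluorescence excited at 405 nm, collected at 460 nm and 530 nm.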
# [5] = molecular target: Thyrotropin-releasing hormone receptor (Homo sapiens) (UniProt P34981); assay: qHTS assay to identify small molecule antagonists of the thyrotropin-releasing hormone receptor (TRHR) signaling pathway (AID 1346877; active means well fitted inhibition curve with a large enough effect in the repeat runs, not every such curve was filed as active; further: series mostly up to about 51 µM)
# Chain of Thyrotropin-releasing hormone receptor (Homo sapiens) (P34981 whole entry, looked up): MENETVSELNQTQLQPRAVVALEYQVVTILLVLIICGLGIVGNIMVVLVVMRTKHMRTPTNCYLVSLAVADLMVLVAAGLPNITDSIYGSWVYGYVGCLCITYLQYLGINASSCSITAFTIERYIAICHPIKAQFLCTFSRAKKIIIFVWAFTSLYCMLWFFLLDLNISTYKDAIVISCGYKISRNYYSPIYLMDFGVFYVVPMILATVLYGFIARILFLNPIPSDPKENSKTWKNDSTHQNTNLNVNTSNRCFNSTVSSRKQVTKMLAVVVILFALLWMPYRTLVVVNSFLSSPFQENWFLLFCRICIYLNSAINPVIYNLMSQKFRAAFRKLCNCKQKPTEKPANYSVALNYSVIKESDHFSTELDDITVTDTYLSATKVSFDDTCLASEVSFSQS
# How it was run: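 HEK293/TRHR cells, 18 h, 37 °C; Ca2+ dye 2 h; cpd 5 min RT; TRH 1 nM final; fluorescence read 3 min, 1 s intervals; 15 concs, triplicate.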
# [6] = molecular target: Thyrotropin-releasing hormone receptor (Homo sapiens) (UniProt P34981); assay: qHTS assay to identify small molecule agonists of the thyrotropin-releasing hormone receptor (TRHR) signaling pathway (AID 1346891; calls by dose curve;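 further: HEK293 cells expressing TRHR with calcium dye readout; series mostly up to about 58 µM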)
# How it was run: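 In 1536-format, 1500 TRHR-Hek293 cells per well grew 18 h, took up calcium dye for 2 h at 37 °C, received compound, and were read kinetically; 15-point titrations, triplicates.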
# [7] = Caspase-3/7 induction in HepG2 cells by small molecules, qHTS assay (AID 1346978); further: nearly all actives have a fitted effect of over 15% in size
# How it was run: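 Caspase-3/7 induction was measured by Caspase-Glo 3/7 luminescence (30 min, room temperature) after a 17 hr compound exposure of wild-type HepG2 cells seeded at 2,000 per well and pre-incubated 5 hr.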
# [8] = Caspase-3/7 induction in CHO-K1 cells by small molecules, qHTS cell viability counter screen (AID 1346979); further: nearly all actives have a fitted effect of over 35% in size; further: potency means the concentration at half of the fitted maximal effect
# How it was run: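 To flag cytotoxic compounds, treated CHO-K1 wild-type cells were given CellTiter-Fluor at 16hr and read fluorescently after 1hr at 37C; the caspase-3/7 luminescence was measured in these same wells.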
# [9] = Caspase-3/7 induction in CHO-K1 cells by small molecules, qHTS assay (AID 1346980); further: nearly all actives have a fitted effect of over 15% in size
# How it was run: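 Luminescent Caspase-Glo 3/7 read (30min, room temperature) quantified apoptosis induction. Cells were wild-type CHO-K1, treated with compound for 17hr at 37 C and 5% CO2.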
# [10] = Caspase-3/7 induction in HepG2 cells by small molecules, qHTS cell viability counter screen (AID 1346981); further: nearly all actives have a fitted effect of over 30% in size; further: potency means the concentration at half of the fitted maximal effect; on activity change, negative = cytotoxicity: series mostly up to about 92 µM
# How it was run: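 Fluorescence read-out of live-cell protease activity (CellTiter-Fluor) after 1 hr with reagent. This was measured in the same wells as the caspase-3/7 luminescence, on HepG2 cells exposed to DMSO-dissolved compounds for 16 hr at 37 C.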
# [11] = molecular target: Nuclear receptor subfamily 1 group I member 2 (Homo sapiens) (UniProt O75469); assay: Human pregnane X receptor (PXR) small molecule agonists, qHTS assay (AID 1346982); further: nearly all actives have a fitted effect of over 35% in size; further: potency means the concentration at half of the fitted maximal effect
# Chain of Nuclear receptor subfamily 1 group I member 2 (Homo sapiens) (O75469 whole entry, looked up): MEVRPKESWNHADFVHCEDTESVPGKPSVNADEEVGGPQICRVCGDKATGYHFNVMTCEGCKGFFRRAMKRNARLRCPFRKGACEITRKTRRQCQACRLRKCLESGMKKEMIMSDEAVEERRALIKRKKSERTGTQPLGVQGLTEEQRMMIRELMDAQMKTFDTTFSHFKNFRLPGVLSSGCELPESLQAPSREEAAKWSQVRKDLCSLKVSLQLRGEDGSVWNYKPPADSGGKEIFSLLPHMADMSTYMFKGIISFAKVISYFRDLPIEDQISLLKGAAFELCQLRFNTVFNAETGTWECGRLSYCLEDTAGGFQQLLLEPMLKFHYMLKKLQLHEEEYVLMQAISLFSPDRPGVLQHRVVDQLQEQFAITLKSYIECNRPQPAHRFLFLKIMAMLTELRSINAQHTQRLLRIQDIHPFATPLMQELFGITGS
# How it was run: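 HepG2 PXR-Luc reporter line, 5% charcoal-stripped FBS; 5 hr pre-incubation, compound (DMSO) 24 hr at 37 C/5% CO2; ONE-Glo 30 min RT; luminescence read-out.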
# [12] = molecular target: Cytochrome P450 2D6 (Homo sapiens) (UniProt P10635); assay: Cytochrome P450 Family 2 Subfamily D Member 6 (CYP2D6) small molecule antagonists: luciferase reporter qHTS assay (AID 1671196); further: nearly all actives have a fitted effect of over 50% in size; further: potency means the concentration at half of the fitted maximal effect; on activity change, negative = inhibition: series mostly up to about 120 µM
# Chain of Cytochrome P450 2D6 (Homo sapiens) (P10635 whole entry, looked up): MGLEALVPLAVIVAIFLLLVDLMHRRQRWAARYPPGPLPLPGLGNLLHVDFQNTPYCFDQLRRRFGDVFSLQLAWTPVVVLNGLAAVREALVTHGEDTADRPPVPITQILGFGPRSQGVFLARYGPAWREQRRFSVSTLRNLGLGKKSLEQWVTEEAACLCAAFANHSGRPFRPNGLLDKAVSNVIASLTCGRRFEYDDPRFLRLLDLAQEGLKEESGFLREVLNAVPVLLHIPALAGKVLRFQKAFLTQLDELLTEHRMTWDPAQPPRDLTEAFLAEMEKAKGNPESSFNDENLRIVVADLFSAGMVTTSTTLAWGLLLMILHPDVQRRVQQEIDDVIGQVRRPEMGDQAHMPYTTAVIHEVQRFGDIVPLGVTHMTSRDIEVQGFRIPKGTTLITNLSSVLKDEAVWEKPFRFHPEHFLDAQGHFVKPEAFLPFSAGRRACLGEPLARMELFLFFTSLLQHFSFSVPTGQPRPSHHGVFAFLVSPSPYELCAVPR
# How it was run: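 Luminogenic proluciferin substrate, CYP2D6 enzyme; 10 min RT preincubation with compound, NADPH regeneration system added, 1 h RT. Stop/detection reagent, 20 min RT, luminescence read (RLU). Signal proportional to CYP activity.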
# [13] = molecular target: Cytochrome P450 2C19 (Homo sapiens) (UniProt P33261); assay: Cytochrome P450 Family 2 Subfamily C Member 19 (CYP2C19) small molecule antagonists: luciferase reporter qHTS assay (AID 1671197); further: nearly all actives have a fitted effect of over 65% in size; further: potency means the concentration at half of the fitted maximal effect; on activity change, negative = inhibition: series mostly up to about 120 µM
# Chain of Cytochrome P450 2C19 (Homo sapiens) (P33261 whole entry, looked up): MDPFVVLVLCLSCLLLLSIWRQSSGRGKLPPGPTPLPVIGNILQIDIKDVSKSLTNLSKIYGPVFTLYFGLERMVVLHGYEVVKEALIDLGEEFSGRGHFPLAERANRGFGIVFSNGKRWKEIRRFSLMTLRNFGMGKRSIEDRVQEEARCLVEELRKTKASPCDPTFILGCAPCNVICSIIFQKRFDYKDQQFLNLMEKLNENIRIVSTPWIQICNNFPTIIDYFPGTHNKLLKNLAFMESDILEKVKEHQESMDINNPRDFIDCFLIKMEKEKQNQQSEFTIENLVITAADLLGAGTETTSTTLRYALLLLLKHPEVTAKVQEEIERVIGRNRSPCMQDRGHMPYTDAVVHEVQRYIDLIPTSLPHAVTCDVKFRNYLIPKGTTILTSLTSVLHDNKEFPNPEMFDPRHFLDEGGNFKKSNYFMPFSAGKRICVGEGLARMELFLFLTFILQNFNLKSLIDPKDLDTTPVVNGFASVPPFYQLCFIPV
# How it was run: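 P450-Glo CYP2C19 screening system; proluciferin substrate; DMSO compound stocks; 10 min RT preincubation; NADPH regeneration, 1 h at 37C; luciferin detection reagent, 20 min RT; luminescence as RLU.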
# [14] = molecular target: Cytochrome P450 2C9 (Homo sapiens) (UniProt P11712); assay: Cytochrome P450 Family 2 Subfamily C Member 9 (CYP2C9) small molecule antagonists: luciferase reporter qHTS assay (AID 1671198); further: nearly all actives have a fitted effect of over 50% in size; further: potency means the concentration at half of the fitted maximal effect; on activity change, negative = inhibition: series mostly up to about 120 µM
# Chain of Cytochrome P450 2C9 (Homo sapiens) (P11712 whole entry, looked up): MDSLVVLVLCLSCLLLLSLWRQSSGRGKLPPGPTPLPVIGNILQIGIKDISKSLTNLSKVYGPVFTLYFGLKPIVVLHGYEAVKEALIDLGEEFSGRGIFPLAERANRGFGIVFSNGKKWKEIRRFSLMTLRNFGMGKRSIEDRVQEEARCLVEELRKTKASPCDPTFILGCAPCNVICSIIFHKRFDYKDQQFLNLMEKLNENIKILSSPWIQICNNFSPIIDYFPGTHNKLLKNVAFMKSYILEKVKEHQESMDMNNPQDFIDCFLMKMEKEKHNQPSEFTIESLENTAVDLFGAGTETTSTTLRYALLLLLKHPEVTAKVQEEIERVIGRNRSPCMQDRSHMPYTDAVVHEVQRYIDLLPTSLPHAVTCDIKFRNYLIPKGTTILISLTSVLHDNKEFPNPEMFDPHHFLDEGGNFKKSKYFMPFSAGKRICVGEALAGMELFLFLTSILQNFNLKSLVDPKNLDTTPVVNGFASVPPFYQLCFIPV
# How it was run: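 Enzyme-substrate mix preincubated with compound 10 min at room temperature; reaction started with NADPH regeneration solution, 1 h 37C. Luminescent luciferin product read after 20 min detection reagent.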
# [15] = molecular target: Voltage-gated inwardly rectifying potassium channel KCNH2 (Homo sapiens) (UniProt Q12809); assay: Human Ether-a-go-go-Related Gene (hERG) channel small molecule antagonists: fluorescence cell-based qHTS assay (AID 1671200);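 further: hERG-expressing U2OS cells given a thallium stimulus after FluxOR II dye loading; series mostly up to about 77 µM; nearly all actives have a fitted effect of over 50% in size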
# Chain of Voltage-gated inwardly rectifying potassium channel KCNH2 (Homo sapiens) (Q12809 whole entry, looked up): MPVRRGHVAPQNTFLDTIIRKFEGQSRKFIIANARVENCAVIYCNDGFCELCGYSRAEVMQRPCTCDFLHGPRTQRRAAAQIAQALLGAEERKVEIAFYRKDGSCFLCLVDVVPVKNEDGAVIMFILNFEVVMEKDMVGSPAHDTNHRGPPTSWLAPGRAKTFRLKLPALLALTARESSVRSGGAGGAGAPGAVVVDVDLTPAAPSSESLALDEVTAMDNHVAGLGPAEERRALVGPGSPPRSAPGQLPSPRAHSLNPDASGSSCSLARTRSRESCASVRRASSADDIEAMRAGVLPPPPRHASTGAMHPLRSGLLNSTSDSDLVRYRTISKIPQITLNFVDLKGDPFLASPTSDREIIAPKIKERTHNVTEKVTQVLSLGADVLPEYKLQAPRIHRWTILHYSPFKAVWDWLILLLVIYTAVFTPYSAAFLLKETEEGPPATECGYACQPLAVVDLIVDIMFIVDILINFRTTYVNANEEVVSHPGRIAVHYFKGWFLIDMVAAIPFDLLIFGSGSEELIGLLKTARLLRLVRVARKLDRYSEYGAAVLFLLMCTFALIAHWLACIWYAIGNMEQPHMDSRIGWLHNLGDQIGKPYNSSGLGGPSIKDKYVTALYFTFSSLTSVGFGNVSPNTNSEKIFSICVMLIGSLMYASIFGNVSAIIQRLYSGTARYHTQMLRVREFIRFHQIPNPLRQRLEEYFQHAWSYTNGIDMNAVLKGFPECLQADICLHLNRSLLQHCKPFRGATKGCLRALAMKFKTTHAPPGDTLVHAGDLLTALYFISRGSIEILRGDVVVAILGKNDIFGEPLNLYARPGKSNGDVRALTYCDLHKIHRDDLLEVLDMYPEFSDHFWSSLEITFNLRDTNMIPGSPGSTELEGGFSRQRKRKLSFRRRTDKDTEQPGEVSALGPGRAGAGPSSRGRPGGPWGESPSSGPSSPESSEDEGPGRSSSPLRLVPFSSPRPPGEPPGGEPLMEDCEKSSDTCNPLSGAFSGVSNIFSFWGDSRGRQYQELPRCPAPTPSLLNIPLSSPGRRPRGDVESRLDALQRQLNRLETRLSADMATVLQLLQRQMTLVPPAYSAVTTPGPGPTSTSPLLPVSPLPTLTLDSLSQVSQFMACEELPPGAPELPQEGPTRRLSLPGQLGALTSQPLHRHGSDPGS
# How it was run: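 Measured: Tl+ flux via fluorescence (480/540 nm) in hERG-expressing U2OS cells after 1 h dye loading at room temperature.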
# [16] = molecular target: Cytochrome P450 1A2 (Homo sapiens) (UniProt P05177); assay: Cytochrome P450 Family 1 Subfamily A Member 2 (CYP1A2) small molecule antagonists: luciferase reporter qHTS assay (AID 1671199); further: nearly all actives have a fitted effect of over 50% in size; further: potency means the concentration at half of the fitted maximal effect; on activity change, negative = inhibition: series mostly up to about 120 µM
# Chain of Cytochrome P450 1A2 (Homo sapiens) (P05177 whole entry, looked up): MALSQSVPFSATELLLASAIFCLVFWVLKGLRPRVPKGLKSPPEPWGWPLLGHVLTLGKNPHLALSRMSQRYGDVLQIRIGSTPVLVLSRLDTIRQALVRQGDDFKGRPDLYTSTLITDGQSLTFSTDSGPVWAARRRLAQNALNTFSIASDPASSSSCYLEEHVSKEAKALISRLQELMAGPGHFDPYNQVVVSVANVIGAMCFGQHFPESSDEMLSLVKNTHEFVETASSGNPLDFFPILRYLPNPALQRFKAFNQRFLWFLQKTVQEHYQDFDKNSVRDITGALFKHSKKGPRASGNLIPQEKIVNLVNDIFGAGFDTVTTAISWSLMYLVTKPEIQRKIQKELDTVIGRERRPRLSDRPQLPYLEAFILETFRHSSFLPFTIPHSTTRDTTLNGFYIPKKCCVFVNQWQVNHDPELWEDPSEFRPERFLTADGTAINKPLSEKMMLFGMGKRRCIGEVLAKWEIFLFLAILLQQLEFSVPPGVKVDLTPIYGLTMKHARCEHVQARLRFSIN
# How it was run: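 Luminescence readout (relative luminescence units) after luciferin detection reagent, 20 min RT. Preceded by 1 h room-temperature CYP1A2 reaction with NADPH regeneration solution following 10 min compound preincubation with enzyme and proluciferin substrate. Furafylline positive control.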
# [17] = Human pregnane X receptor (PXR) small molecule agonists, qHTS cell viability counter screen (AID 1346977); further: nearly all actives have a fitted effect of over 50% in size
# How it was run: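 Readout is CellTiter-Fluor fluorescence from PXR-Luc HepG2 cells. Plated cells rested 5hr, then were treated with compounds for 24hr at 37C and 5% CO2, with reagent present during the last hour.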
compound,measurement,setting,value
Cc1c[nH]c(=O)[nH]c1=O,Potency,[1],inactive
same,Potency,[2],inactive
same,Potency,[3],inactive
same,outcome,[4],inactive
same,Potency,[5],inactive
same,Potency,[6],inactive
same,Potency,[7],inactive
same,Potency,[8],inactive
same,Potency,[9],inactive
same,Potency,[10],inactive
same,Potency,[11],inactive
same,Potency,[12],inactive
same,Potency,[13],inactive
same,Potency,[14],inactive
same,Potency,[15],inactive
Cc1ccc(N=Nc2c(O)ccc3ccccc23)c(C)c1,Potency,[1],inactive
same,Potency,[2],inactive
same,Potency,[3],inactive
same,outcome,[4],inactive
same,Potency,[5],inactive
same,Potency,[6],inactive
same,Potency,[7],inactive
same,Potency,[8],7.5 µM (active)
same,Potency,[9],inactive
same,Potency,[10],8.41 µM (active)
same,Potency,[11],0.944 µM (active)
same,Potency,[12],17.4 µM (active)
same,Potency,[13],12.3 µM (active)
same,Potency,[16],3.47 µM (active)
COCCC(=O)OC,Potency,[1],inactive
same,Potency,[2],inactive
same,Potency,[3],inactive
same,outcome,[4],inactive
same,Potency,[5],inactive
same,Potency,[6],inactive
same,Potency,[17],inactive
same,Potency,[7],inactive
same,Potency,[8],inactive
same,Potency,[9],inactive
same,Potency,[10],inactive
same,Potency,[11],inactive
same,Potency,[12],inactive
same,Potency,[13],inactive
same,Potency,[15],inactive
COc1cc(C(C)C)ccc1C,"activity change, negative = cytotoxicity",[1],-8.49% [at 19 µM]
same,"viability change, negative = cytotoxic",[2],-0.209% [at 15.8 µM]
same,"activity change, negative = cytotoxicity",[3],6.13% [at 15.8 µM]
same,activation,[4],5.38% [at 15.8 µM]
same,"activity, negative = inhibition",[5],-0.302% [at 10.5 µM]
same,activation,[6],0.0321% [at 11.8 µM]
same,"activity change, negative = cytotoxicity",[17],1.46% [at 19 µM]
same,caspase activation,[7],0.0291% [at 19 µM]
same,"activity change, negative = cytotoxicity",[8],-7.98% [at 19 µM]
same,caspase-3/7 activation,[9],-1.8% [at 19 µM]
same,"activity change, negative = cytotoxicity",[10],-0.801% [at 19 µM]
same,activation,[11],-14.1% [at 19 µM]
same,"activity change, negative = inhibition",[12],-6.69% [at 23.6 µM]
same,"activity change, negative = inhibition",[13],-21% [at 23.6 µM]
same,"activity change, negative = inhibition",[16],-17.4% [at 23.6 µM]
same,"activity change, negative = inhibition",[15],-1.11% [at 15.8 µM]
CCCCCCCCc1ccc(Nc2ccc(CCCCCCCC)cc2)cc1,Potency,[1],inactive
same,Potency,[2],inactive
same,Potency,[3],inactive
same,outcome,[4],inactive
same,Potency,[5],inactive
same,Potency,[6],inactive
same,Potency,[17],inactive
same,Potency,[7],inactive
same,Potency,[8],inactive
same,Potency,[9],inactive
same,Potency,[10],inactive
same,Potency,[11],inactive
same,Potency,[12],inactive
same,Potency,[15],inactive
O=c1cc[nH]cc1,Potency,[1],inactive
same,Potency,[2],inactive
same,Potency,[3],inactive
same,outcome,[4],inactive
same,Potency,[5],inactive
same,Potency,[6],inactive
same,Potency,[7],inactive
same,Potency,[8],inactive
same,Potency,[9],inactive
same,Potency,[10],inactive
same,Potency,[11],inactive
same,Potency,[13],inactive
same,Potency,[14],inactive
same,Potency,[15],inactive
[Cl][Sc]([Cl])[Cl],Potency,[1],inactive
same,Potency,[2],inactive
same,Potency,[3],inactive
same,outcome,[4],inactive
same,Potency,[17],inactive
same,Potency,[7],inactive
same,Potency,[8],inactive
same,Potency,[9],inactive
same,Potency,[10],inactive
same,Potency,[11],inactive
same,Potency,[12],inactive
same,Potency,[13],inactive
same,Potency,[14],inactive
same,Potency,[16],inactive
same,Potency,[15],inactive
C=Cc1ccc(O)c(OC)c1,Potency,[1],inactive
same,Potency,[2],inactive
same,Potency,[3],inactive
same,outcome,[4],inactive
same,Potency,[5],inactive
same,Potency,[17],inactive
same,Potency,[7],inactive
same,Potency,[8],inactive
same,Potency,[9],inactive
same,Potency,[10],inactive
same,Potency,[13],79.6 µM (active)
same,Potency,[14],31.7 µM (active)
same,Potency,[15],inactive
